Pf Dd2 growth: P. falciparum Dd2 growth inhibition. SYBR Green, 72 h; stronger effect = lower value. activity change, % at 10 µM. 2.3% of 94,000 active. AID 1159554; in the data active means activity change below about -80%
T cruzi growth-1: inhibitors of T. cruzi proliferation; T. cruzi beta-gal in NIH3T3, GalScreen luminescence, 90 h; inhibition, % at 8.34 µM; 5.9% of 77,000 active; AID 624255;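 active means mean inhibition above about 93%, with at least 55% of replicates each passing it, limit read from the data, passing the limit was not always enough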
C diff growth: C. difficile growth inhibition; growth activity, negative = inhibition, % at 16 µg/mL (by protocol); AID 1259249; 0.25% of 86,000 active; Clostridium difficile clinical isolate growth, OD600, 24 h; stronger effect = lower value;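 active means mean growth activity at or below -80% and every replicate also at or below -80%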
T cruzi growth-2: Trypanosoma cruzi proliferation inhibition; shares compounds with T cruzi growth-1; T. cruzi beta-gal in NIH3T3, GalScreen luminescence, 90 h; inhibition, % at 8.35 µM; 72% of 5,600 active; AID 651739;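 active means mean replicate inhibition above about 95% and at least 55% of replicates individually reaching it, limit read from the data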
T cruzi growth-3: inhibitors of T. cruzi proliferation | shares compounds with T cruzi growth-1 | T. cruzi beta-gal in NIH3T3, GalScreen luminescence, 90 h | inhibition, % at 2.09 µM | 21% of 5,600 active | AID 651740;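 active means mean inhibition above about 95%, with at least 55% of replicates also reaching it, limit read from the data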
NIH3T3 tox: NIH/3T3 (mouse) viability loss; shares compounds with T cruzi growth-1; NIH/3T3 viability, CellTiter-Glo ATP luminescence, 90 h; cytotoxicity (signal decrease), % at 8.35 µM; 14% of 5,600 active; AID 651742;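 active means mean signal decrease across replicates above about 35% based on untreated-well scatter, with enough replicates individually passing, limit read from the data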
3T3 cytotox 2: NIH/3T3 (mouse) viability loss; NIH/3T3 viability, CellTiter-Glo ATP luminescence, 90 h; 56% of 5,600 active; shares compounds with T cruzi growth-1; AID 651744; inhibition, % at 24.9 µM;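 active means mean loss of cell viability signal at or above a set limit, and enough replicates individually reaching it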
Of the large screens only hits and unclear results are named; the others gave an inactive call (follow-up assays come after a bar, where shown); ! = repeats disagree. This is a sample that favours compounds with a hit; in the whole collection about 6.7% have one here.

COc1ccc(NC(=O)N2CCCCN3[C@H](C2)[C@@H](c2ccc(-c4ccccc4C)cc2)[C@@H]3CO)cc1	T cruzi growth-1 98 | T cruzi growth-2 98 | T cruzi growth-3 inactive | NIH3T3 tox inactive | 3T3 cytotox 2 104
Cc1ccc(S(=O)(=O)N(C)C[C@@H]2Oc3cc(C#Cc4ccccc4)ccc3S(=O)(=O)N([C@H](C)CO)C[C@@H]2C)cc1	none (no result: T cruzi growth-1)
C[C@@H]1CN([C@H](C)CO)C(=O)c2cc(NC(=O)Nc3ccccc3)ccc2O[C@H]1CN(C)S(C)(=O)=O	none
C[C@@H]1CCCCO[C@H](CN(C)S(=O)(=O)c2cccs2)[C@H](C)CN([C@@H](C)CO)C(=O)c2cc(NC(=O)CCCN(C)C)ccc2O1	none
CCc1csc(N2[C@@H](C#N)[C@@H](c3ccc(C4=CCCC4)cc3)[C@@H]2CO)n1	T cruzi growth-1 101 | T cruzi growth-2 103 | T cruzi growth-3 inactive | NIH3T3 tox 42 | 3T3 cytotox 2 77
COc1ccccc1CN1[C@@H]2CNC[C@H]1C2c1ccc(/C=C/c2ccccc2)cc1 (stereo partly drawn)	none (no result: T cruzi growth-1)
COc1ccc2c3c([nH]c2c1)[C@H](CO)N(C(=O)NC(C)C)CC31CCN(C(=O)c2cnccn2)CC1	none (no result: T cruzi growth-1)
CN1C(=O)c2cc(NC(=O)c3cnccn3)ccc2OC[C@@H]2O[C@@H](CC(=O)N[C@@H]3CCN(Cc4ccccc4)C3)CC[C@H]21	T cruzi growth-1 100.9 | T cruzi growth-2 101.4 | T cruzi growth-3 inactive | NIH3T3 tox inactive | 3T3 cytotox 2 inactive
COCC(=O)Nc1ccc2c(c1)C(=O)N(C)C[C@@H](OC)[C@@H](C)CN(C(=O)c1ccccc1F)[C@@H](C)CO2	none (no result: C diff growth)
CC(C)CC#Cc1ccc2c(c1)O[C@@H](CN(C)C(=O)Cc1ccncc1)[C@H](C)CN([C@@H](C)CO)S2(=O)=O	Pf Dd2 growth -82.1, T cruzi growth-1 99.8 | T cruzi growth-2 98.5 | T cruzi growth-3 inactive | NIH3T3 tox inactive | 3T3 cytotox 2 inactive
COc1ccc(C#Cc2cnc3c(c2)C(=O)N([C@H](C)CO)C[C@H](C)[C@@H](CN(C)CC2CCCC2)O3)cc1	none
CCc1csc(N2[C@@H](C#N)[C@@H](c3ccccc3-c3cccc(F)c3)[C@@H]2CO)n1	none (no result: T cruzi growth-1)
O=C(C[C@H]1CC[C@@H]2[C@H](COC[C@@H](O)CN2Cc2ccncc2)O1)NCc1ccccc1Cl	none (no result: T cruzi growth-1)
C[C@H](O)C#Cc1ccc([C@H]2[C@H]3CN(C(=O)c4cccc(F)c4)CCCCN3[C@H]2CO)cc1	T cruzi growth-1 102.4 | T cruzi growth-2 inconclusive | T cruzi growth-3 inactive | NIH3T3 tox inactive | 3T3 cytotox 2 28.2
CNC[C@H]1Oc2cc(C#Cc3cccc(OC)c3)ccc2S(=O)(=O)N([C@H](C)CO)C[C@@H]1C	none
O=C([C@H]1[C@H](CO)[C@H]2Cn3c(ccc(-c4cccnc4)c3=O)[C@H]2N1CC1CC1)N1CCCCC1	none
C[C@H]1CN([C@@H](C)CO)C(=O)c2cc(C#CC3CCCCC3)cnc2O[C@@H]1CN(C)C(=O)C1CCCCC1	none
C[C@@H]1CN([C@@H](C)CO)C(=O)c2cccc(NC(=O)C3CCOCC3)c2O[C@@H]1CN(C)Cc1ccc(Oc2ccccc2)cc1	none
C[C@@H]1CN([C@H](C)CO)S(=O)(=O)c2ccc(Br)cc2O[C@@H]1CN(C)C(=O)c1cnccn1	none
O=C1NC(Cc2ccc(Cl)cc2)COCc2cnnn2CCC1c1ccccc1 (stereo not drawn)	none (no result: Pf Dd2 growth, T cruzi growth-1)
CNC[C@@H]1Oc2ccc(NS(=O)(=O)c3ccc(C)cc3)cc2C(=O)N([C@@H](C)CO)C[C@@H]1C	none (no result: T cruzi growth-1)
Cc1noc(C)c1NC(=O)N[C@@H]1CC[C@@H](CC(=O)Nc2ccc(-c3ccccc3)cc2)O[C@@H]1CO	none (no result: C diff growth)
C[C@@H]1CN([C@@H](C)CO)C(=O)Cc2cc(NS(=O)(=O)c3cn(C)cn3)ccc2O[C@H]1CN(C)C	none
O=S(=O)(c1cccs1)N1CCCCN2[C@H](CO)[C@H](c3ccc(C4=CCCCC4)cc3)[C@@H]2C1	T cruzi growth-1 118 | T cruzi growth-2 101 | T cruzi growth-3 inactive | NIH3T3 tox inactive | 3T3 cytotox 2 51
Cc1ccc(S(=O)(=O)N(C)C[C@@H]2OCCCC[C@H](C)Oc3ccc(NS(=O)(=O)c4ccc(F)cc4)cc3C(=O)N([C@H](C)CO)C[C@H]2C)cc1	T cruzi growth-1 107 | T cruzi growth-2 107 | T cruzi growth-3 inactive | NIH3T3 tox inactive | 3T3 cytotox 2 55
C[C@H](CO)N1C[C@H](C)[C@H](CN(C)CC2CCCCC2)OCCCC[C@H](C)Oc2ccc(NC(=O)Nc3ccc4c(c3)OCO4)cc2C1=O	none
C[C@@H]1CN([C@H](C)CO)S(=O)(=O)c2ccc(C#CC3CC3)cc2O[C@@H]1CN(C)Cc1ccccc1F	none
C[C@@H]1CCCCO[C@H](CN(C)S(=O)(=O)c2ccc(F)cc2)[C@H](C)CN([C@@H](C)CO)C(=O)c2cc(NC(=O)Nc3ccc4c(c3)OCO4)ccc2O1	Pf Dd2 growth -81, T cruzi growth-1 100 | T cruzi growth-2 102 | T cruzi growth-3 inactive | NIH3T3 tox inactive | 3T3 cytotox 2 inactive
C[C@H](CO)N1C[C@H](C)[C@H](CN(C)S(=O)(=O)c2ccc(F)cc2)Oc2cc(C3=CCCCC3)ccc2S1(=O)=O	T cruzi growth-1 118 | T cruzi growth-2 101 | T cruzi growth-3 105 | NIH3T3 tox 46 | 3T3 cytotox 2 62
COc1ccc(NC(=O)N2CCCCN3[C@@H](CO)[C@H](c4ccc(C5=CCCC5)cc4)[C@@H]3C2)cc1	none
C[C@H]1CCCCO[C@@H](CN(C)S(=O)(=O)c2ccccc2)[C@@H](C)CN([C@@H](C)CO)C(=O)c2cc(NS(=O)(=O)c3ccc(F)cc3)ccc2O1	Pf Dd2 growth -83.5, T cruzi growth-1 101.4 | T cruzi growth-2 106.7 | T cruzi growth-3 inactive | NIH3T3 tox inactive | 3T3 cytotox 2 inactive
COCC(=O)N(C)C[C@H]1Oc2ncc(C#C[C@@H](C)O)cc2C(=O)N([C@H](C)CO)C[C@H]1C	none (no result: Pf Dd2 growth)
C[C@H](CO)N1C[C@H](C)[C@H](CN(C)S(=O)(=O)c2cccc(C#N)c2)OCc2ccccc2-c2ccccc2C1=O	none
O=C(NCc1ccc(F)cc1)[C@@H]1[C@@H](CO)[C@@H]2Cn3c(cccc3=O)[C@H]1N2Cc1cccnc1	T cruzi growth-1 99.9 | T cruzi growth-2 inactive | T cruzi growth-3 inactive | NIH3T3 tox inactive | 3T3 cytotox 2 inactive
CC(C)C[C@H]1COCc2cn(nn2)CC[C@@H](Cc2ccccc2)C(=O)N1	none (no result: Pf Dd2 growth, T cruzi growth-1)
OC[C@@H]1Nc2ccc(-c3ccc(F)cc3)cc2[C@H]2[C@@H]1CCN2Cc1ccc(F)cc1	none

Source: PubChem (Broad Institute)
